Hit rate of the full screen: of about 87,000 compounds, about 360 (0.41%) were called active. Rule as the data show it: active = cytotoxicity above about 50%; inactive = the rest. Shown is part of a subset that was picked to be rich in actives.

Drawing on PubChem BioAssay AID620 (Sanford-Burnham Center for Chemical Genomics, 2007), this text covers cytotoxicity for 102 molecules.

A short description of the assay: cytotoxicity in HT1080 fibrosarcoma cells, cell-based, fluorescence readout (AID 620).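 Also: cells exposed to compound overnight then 4 h with Alamar Blue; 0% = vehicle DMSO and 100% = killing control.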 The note with it: HT1080 viability, at 10 µM, stronger effect = higher value.
`C/C(=N\NC(=O)c1ccccn1)C12CC3CC(CC(C3)C1)C2`: the cytotoxicity is -0.9% (inactive).
Regarding `CCCCCCN(C(=O)CCCCCN1C(=O)NC(c2ccc([N+](=O)[O-])cc2)C(C(=O)OCc2ccccc2)=C1C)C(C(=O)NCCCC)c1ccc(OCC(=O)OC)c(C(=O)OC)c1` (configuration not stated), the cytotoxicity is -7.3% (inactive).
With `C#CC(C)(CC)NC(=O)Cn1nnc(-c2ccc(S(C)(=O)=O)cc2)n1` (configuration not stated), the cytotoxicity was -5.1% (inactive).
With `Cc1cc(C(=O)CSc2nnnn2C)c(C)n1-c1ccc2c(c1)OCCO2`, the cytotoxicity is 13.4% (inactive).
As for `CC1=CC(C)(C)N(S(=O)(=O)c2ccc(F)cc2)c2ccc(C)cc21`, the cytotoxicity is 61% (active).
Regarding `CC1C(=O)CCN(C(C)C)C1C` (configuration not stated), the cytotoxicity was -13.7% (inactive).
The result for `O=C(CSc1nc2ccccc2[nH]1)Nc1cc(C(F)(F)F)ccc1N1CCOCC1` reads -2.4% (inactive); that for `COc1ccc(NC(=O)c2cc(OC)c(OC)c(OC)c2)cn1`, 3.1% (inactive).
Take `O=C(c1ccccc1-c1ccccc1)N1CCCC1`: the cytotoxicity was 7.3% (inactive).
In the case of `O=S(=O)(Nc1cccnc1)c1cccc(C(F)(F)F)c1` it was 2.9% (inactive).
With `O=C(Nc1ccc(N2CCN(C(=O)c3ccccc3)CC2)c(Cl)c1)c1ccc(Br)o1`, the cytotoxicity is 22.5% (inactive).
Consider `COC(=O)CSc1nnc(CNS(=O)(=O)c2ccc(C)cc2)n1C`, for which the cytotoxicity is 6.8% (inactive).
In the case of `Cc1ccc(Nc2nc(N3CCOCC3)c3ccccc3n2)cc1` it was -0.4% (inactive); in that of `O=C(CN1CCCC1)N1c2ccccc2Sc2ccc(C(F)(F)F)cc21`, -7.9% (inactive).
The result for `CC(=O)Nc1ccc2c(c1)nc(CN1CCCC1)n2C` reads -8.7% (inactive); that for `Fc1ccc(Br)cc1C1C=C(c2ccc(Br)s2)Nc2ncnn21` (configuration not stated), 62.6% (active).
As for `COC(=O)C(C(C)=O)C1=C/C(=N\S(=O)(=O)c2ccc(C)cc2)c2ccccc2C1=O` (configuration not stated), the cytotoxicity is -13% (inactive).
As for `O=C(Nc1cc(Cl)ccc1O)C1CCCO1` (configuration not stated), the cytotoxicity was -2.4% (inactive).
Consider `COc1ccc(S(=O)(=O)CCC(=O)NCCc2ccc(C)cc2)cc1`, for which the cytotoxicity was -7.2% (inactive).
The result for `Cc1cc2c(c(C)nn2-c2ccccc2)c(=O)o1` reads -11.4% (inactive); that for `O=C(CCl)Nc1cc(-c2ccccc2)nn1-c1ccccc1`, 54.1% (active).
As to `COc1ccc(Cl)cc1S(=O)(=O)N1CCN(C(=O)c2cc(OC)c(OC)c(OC)c2)CC1`, the cytotoxicity was -2.5% (inactive).
The result for `CCOC(=O)c1[nH]c(C)c(C(=O)c2ccc(C)cc2)c1C` reads 59.5% (active).
`CCOc1ccc(C2=Nn3c(nnc3-c3ccc(OC)cc3)SC2)cc1`: the cytotoxicity is 38% (inactive).
In the case of `CSc1nc(NCC(C)C)nc(N2CCOCC2)n1`, the cytotoxicity was 1% (inactive).
Regarding `COc1ccc(-n2c(Cc3cccn3C)nnc2SCC(=O)N2CCCc3ccccc32)cc1`, the cytotoxicity is 0.6% (inactive).
For the molecule `COc1ccc(C(=O)n2nc(-c3ccco3)nc2N)cc1`, the cytotoxicity was 25.6% (inactive).
In the case of `CCOc1ccc(S(=O)(=O)N2c3ccccc3CC2C)cc1` (configuration not stated) it was 74.1% (active).
In the case of `CCN1/C(=C/c2ccc3ccccc3[n+]2CC)C=Cc2ccccc21`, the cytotoxicity was 54.3% (active).
Regarding `O=C(CCl)N(c1ccc(Cl)cc1)c1c[nH]c2ccccc12`, the cytotoxicity is 100% (active).
As for `CCOC(=O)c1ccccc1NC(=O)Nc1ccc(OC)c(OC)c1`, the cytotoxicity is -1.4% (inactive).
Consider `CCOc1ccc(N2C(=O)CSC23CCCCC3)cc1`, for which the cytotoxicity is -10.8% (inactive).
As for `COc1ccc(CNC(=O)C2CC(c3ccc(OC)cc3)=NO2)cc1` (configuration not stated), the cytotoxicity is -0.6% (inactive).
Regarding `COc1ccccc1N(C(=O)c1snc(C(N)=O)c1N)C(C(=O)NC1CCCC1)c1ccco1` (configuration not stated), the cytotoxicity is -5.3% (inactive).
The result for `COC(=O)C1=C(COc2ccccc2)NC(=O)NC1c1ccc2ccccc2c1` (configuration not stated) reads -5.7% (inactive); that for `CC(=O)c1cccc(OCC(=O)c2cc(C)n(-c3cc(C)on3)c2C)c1`, 63.5% (active); that for `Cn1c(=O)c2c(nc(Br)n2CC(=O)c2cccs2)n(C)c1=O`, -2.7% (inactive).
Regarding `Cc1ccccc1C(NC(N)=O)c1ccccc1` (configuration not stated), the cytotoxicity was 0.3% (inactive).
The result for `Cc1ccc(Cc2c(C)nc3nc(SCC(=O)NCc4ccco4)nn3c2C)cc1` reads 69.7% (active); that for `Cn1c(SCC(=O)N2CCCc3ccccc32)nnc1-c1c[nH]c2ccccc12`, 2.9% (inactive); that for `CCOC(=O)CSc1nnc(Cn2c(=O)sc3ccccc32)n1C`, 1.9% (inactive).
`C=CCSc1nccc(-c2nn(-c3ccc(C)cc3)ccc2=O)n1`: the cytotoxicity is 44.5% (inactive).
For `COc1ccc(Nc2cc(C)nc(N3CCOCC3)n2)cc1`, the cytotoxicity was 21.5% (inactive).
In the case of `Cc1ccc(-n2c(C)nc3c(cnn3-c3ccc(F)cc3)c2=O)cc1` it was -1.6% (inactive).
As for `O=S(=O)(c1cccc(-c2csc(-c3ccccc3)n2)c1)N1CCOCC1`, the cytotoxicity is 2% (inactive).
For the molecule `Cc1noc(C)c1C(=O)N1CCN(CCc2ccccc2)CC1`, the cytotoxicity was -0.7% (inactive).
The result for `Cc1ccc(S(=O)(=O)N2CCN(C(=O)c3ccc(OCc4c(C)noc4C)cc3)CC2)cc1` reads -2.3% (inactive); that for `CCOC(=O)CSC1=C(C#N)C(c2ccc(C)s2)CC(=O)N1` (configuration not stated), 58% (active); that for `O=C(O)c1ccccc1C(=O)N1CCN(c2cccc(Cl)c2)CC1`, 8.7% (inactive).
In the case of `Cn1c(N)c(C(=O)COC(=O)c2cc(C(F)(F)F)nc3ccccc23)c(=O)n(Cc2ccccc2)c1=O` it was 5.9% (inactive).
In the case of `CCOc1ccc(-c2cc(C(=O)O)c3ccccc3n2)cc1` it was 23.3% (inactive); in that of `CCN1C(=C2C(=O)c3ccccc3C2=O)C=Cc2ccccc21`, 12.1% (inactive); in that of `COc1cc(CNc2ccccc2SC)cc(OC)c1OC`, -30.4% (inactive).
`O=S(=O)(C/C(=C/CO)S(=O)(=O)c1ccccc1)c1ccccc1`: the cytotoxicity is 51.2% (active).
In the case of `COc1ccc2nc(NC(=O)CCn3cccc3)sc2c1`, the cytotoxicity was 2.1% (inactive).
Take `Cc1ccccc1NCC(=O)N/N=C/C(Br)=C/c1ccccc1`: the cytotoxicity is -17.1% (inactive).
On to `CCOC(=O)c1c(C)sc2c1N(C(=O)CN(CC)CC)c1cc(Cl)ccc1S2`, for which the cytotoxicity was 6.5% (inactive).
Regarding `CCCCCc1ccc(-c2ccc(=O)[nH]n2)cc1`, the cytotoxicity was 15.3% (inactive).
Consider `COc1cc(NC(=O)CN2C(=O)NC(C)(CC(C)C)C2=O)cc(OC)c1` (configuration not stated), for which the cytotoxicity was -7.9% (inactive).
`CCCCOc1ccc(Br)cc1/C(C)=N/NC1=NCCN1`: the cytotoxicity was 65.1% (active).
Regarding `COc1ccc(C(=O)c2ccc(OC)c(OC)c2)cc1OC`, the cytotoxicity was 14.8% (inactive).
`Nc1cccc(Nc2nc(OC(C(F)(F)F)C(F)(F)F)nc(OC(C(F)(F)F)C(F)(F)F)n2)c1`: the cytotoxicity was -15.3% (inactive).
For the molecule `CCOC(=O)CS(=O)(=O)c1ccccc1`, the cytotoxicity is -4.5% (inactive).
Regarding `N#CC1=C(N)Oc2cc(N)ccc2C1c1ccc(F)cc1` (configuration not stated), the cytotoxicity was -0.8% (inactive).
In the case of `COc1ccc(Cl)cc1NS(=O)(=O)c1ccc(OC)c(OC)c1` it was -2.2% (inactive); in that of `CNC(=O)CSc1nc2nc(C)cc(C)n2n1`, 16.5% (inactive); in that of `CCOC(=O)c1c(C)oc2cc3c(C(=O)OCC)c(C)oc3cc12`, -0.1% (inactive).
Take `COc1ccc(N2CCN(c3ncnc4nc[nH]c34)CC2)cc1`: the cytotoxicity is -6.5% (inactive).
As to `CCN1CCN(C(=O)Cn2ncc3ccsc3c2=O)CC1`, the cytotoxicity was -5.8% (inactive).
For the molecule `COc1ccccc1-c1nnc2sc(-c3cc4ccccc4o3)nn12`, the cytotoxicity is 53.5% (active).
`COc1ccc(C(=O)SC2=NCCS2)cc1`: the cytotoxicity was -11.1% (inactive).
For `COC(=O)N1[C@H](C)C=C[C@]1(Cc1ccccc1)C(=O)O`, the cytotoxicity was 90.8% (active).
In the case of `Cc1ccc(C(C(=O)NCc2ccccc2)N(C(=O)c2csnn2)c2cccc3ccccc23)o1` (configuration not stated), the cytotoxicity was -5.1% (inactive).
For the molecule `O=C(CSc1nnc(-c2ccccn2)n1Cc1ccccc1)Nc1ccc2c(c1)OCO2`, the cytotoxicity was 3.3% (inactive).
Turning to `COc1ccc(C(=O)Oc2ccc(/C=N/O)cc2)cc1`, the cytotoxicity is 2.6% (inactive).
With `COc1cccc(N2CCN(c3ncnc4c3[nH]c3ccccc34)CC2C)c1` (configuration not stated), the cytotoxicity is -3% (inactive).
Regarding `Cc1cc(C(=O)CNCc2ccco2)c(C)n1-c1ccc(F)cc1`, the cytotoxicity is 2.4% (inactive).
`CCOC(=O)c1c(C)[nH]c(C(=O)COC(=O)CNC(=O)C2CCCCC2)c1C`: the cytotoxicity is 0.3% (inactive).
In the case of `COC(=O)c1ccc(NC(=O)CSc2nc3cccnc3n2C)cc1` it was -2.4% (inactive); in that of `CCOC(=O)c1c(NC(=O)CCl)sc(C(=O)N(CC)CC)c1C`, 53.8% (active); in that of `COc1ccc(Cl)cc1NS(=O)(=O)c1ccc(S(=O)(=O)N2CCCC2)cc1`, -1.1% (inactive).
The result for `COc1ccc(NC(=O)CSc2nnc(-c3ccccc3C)n2C)cc1` reads 3% (inactive); that for `CCCCS(=O)(=O)c1sc2nc(C)cc(C)c2c1N`, 12.9% (inactive).
In the case of `O=c1cc(-c2ccccc2)c2ccccc2[nH]1`, the cytotoxicity is -2.5% (inactive).
On to `COc1cccc2sc(Nc3nnc(-c4ccccc4Cl)o3)nc12`, for which the cytotoxicity was -3.2% (inactive).
In the case of `COC(=O)c1cc2ccsc2n1Cc1nc(-c2ccc(OC)cc2)oc1C` it was -11.4% (inactive); in that of `Oc1ccc(Nc2nc(-c3ccc4ccccc4c3)cs2)cc1`, 53.6% (active); in that of `COC(=O)c1ccc(C)c(NS(=O)(=O)c2ccc(OC)c(OC)c2)c1`, 4% (inactive).
In the case of `Cc1ccc(-c2csc3ncnc(NCCN4CCOCC4)c23)cc1` it was -10.9% (inactive); in that of `CCOC(=O)/C(=C\c1cccnc1)C(=O)c1cc(C(C)=O)c(Nc2ccccc2)s1`, 75.6% (active); in that of `CN(C)c1ccc(C(=O)c2ccc(O)cc2O)cc1`, 3.6% (inactive).
For `COc1ccc(OC)c(NS(=O)(=O)c2ccc(N3CCCC3=O)cc2)c1`, the cytotoxicity is 60.6% (active).
In the case of `CCOC(=O)c1[nH]c(C)c(C(=O)Nc2ccccc2C)c1C` it was 61.8% (active); in that of `CCCc1nc2oc3cc(OC)ccc3c(=O)c2c(=O)n1Cc1ccco1`, -4.1% (inactive).
As to `O=C(C1CC1)N1CCN=C1SCc1ccccc1Cl`, the cytotoxicity is -3.4% (inactive).
Turning to `COc1nnc(-c2ccc(C)c(S(=O)(=O)NCCO)c2)c2ccccc12`, the cytotoxicity is 12.8% (inactive).
Regarding `COc1ccc(Oc2cn[nH]c2-c2ccc(O)cc2O)cc1`, the cytotoxicity was 19% (inactive).
The result for `Cc1nnc(SCCn2c(N3CCN(C)CC3)nc3c2c(=O)n(C)c(=O)n3C)s1` reads -3.5% (inactive); that for `CCOc1ccc(NC(=O)Cn2nnc(C(=O)NCc3ccco3)c2N)cc1`, 11.4% (inactive).
Turning to `Cc1ccc(SC(C)C(=O)Nc2ccncc2)cc1` (configuration not stated), the cytotoxicity was -1.4% (inactive).
`Cn1c(N)c(C(=O)COC(=O)c2ccco2)c(=O)n(C)c1=O`: the cytotoxicity is -0.9% (inactive).
In the case of `COc1ccc(NC(=O)c2cc(-c3ccccc3OC)on2)cc1` it was 38.4% (inactive).
